Screens (PubChem BioAssay)
Shown are actives, neighbours in structure and some others; about 1.6% of the full set was active somewhere.
KCNQ2 block: rat KCNQ2 potassium channel inhibitors, primary screen, cell-based, CHO-K1, FluxOR thallium flux, B-score; 20 min; active compounds read low; Potassium voltage-gated channel subfamily KQT member 2 (Rattus norvegicus), O88943; 310,000 compounds, 1.1% hits; B-score at 10 µM; AID 2156, 2009;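 active = fluorescence ratio B-score at most minus 3 library SDs, with starting brightness B-score within 2 library SDs, cut at about -5.5 in these data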
KCNQ2 pot: potentiators of rat KCNQ2 potassium channel. CHO-K1 KCNQ2, FluxOR thallium flux fluorescence; active compounds read high. B-score at 10 µM. 310,000 compounds, 0.54% hits. AID 2239, 2010;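 active = fluorescence ratio B-score at least 3 SD of library B-scores, with initial fluorescence B-score within 3 of them, cut at about 5.3 in these data; same plate scores as AID 2156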;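 note: B-score of peak minus minimum over baseline fluorescence ratio after K+ and Tl+ stimulus; positive B-score means potentiation of KCNQ2 with more thallium influx and brighter signal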
Kir21 conf inh: mouse Kir2.1 channel blockers, retest, confirmation, cell-based, FluxOR thallium flux, duplicate; Tl flux remaining, % of negative control (active compounds read low), % at 10 µM; shares compounds with KCNQ2 pot; Kir2.1-expressing cells, FluxOR thallium flux fluorescence; active compounds read low; 2,300 compounds, 41% hits;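 active = Primary-screen hit whose thallium flux fell at least 3 control SD below untreated wells in both duplicates, with normal baseline fluorescence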;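 note: 0% = blank wells without stimulus and 100% = stimulated no-compound controls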
HEK293 Tl flux: alters thallium flux in parental HEK293 cells, Kir2.1 counter-screen; shares compounds with KCNQ2 pot; FluxOR thallium flux fluorescence; 0% = unstimulated blank wells; FluxOR signal as % of negative control (100 = no effect), % at 10 µM; 2,300 compounds, 19% hits; AID 2105;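 active = dye signal at least 3 control SD above or below untreated wells in both duplicates, raw fluorescence within 3, either direction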;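 note: percent is based on the flux ratio of peak minus minimum fluorescence over baseline F0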
CHO-K1 ctr: nonspecific thallium flux increase in parental CHO-K1, confirmation, counter-screen for KCNQ2 potentiator project, cell-based, FluxOR thallium flux, duplicate. shares compounds with KCNQ2 pot. parental CHO-K1 cells, FluxOR thallium flux fluorescence; zero = vehicle mean+3SD, 100% = vehicle-minus-blank window. activity increase over 3SD of controls, % at 10 µM. 1,200 compounds, 43% hits;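 active = signal rise of at least 3 SD above the untreated control mean, in both duplicate wells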;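 note: counter screen of KCNQ2 potentiator hits so any rise reflects channel-independent effects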
KCNQ1 sel pot: human KCNQ1 channel potentiation off-target, confirmation, selectivity assay for KCNQ2 potentiator project, cell-based, CHO, FluxOR thallium flux | CHO KCNQ1 stable, FluxOR thallium flux fluorescence; beyond 3SD, as % of vehicle-control signal | activation over 3SD threshold, % at 10 µM | 1,200 compounds, 28% hits | shares compounds with KCNQ2 pot;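 active = fluorescence ratio rise of at least 3 SD of vehicle wells above their mean, in both replicate wells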;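 note: 0% = vehicle mean plus 3 SD and 100% = vehicle minus unstimulated blank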
Target sequence (P51787 whole entry, looked up): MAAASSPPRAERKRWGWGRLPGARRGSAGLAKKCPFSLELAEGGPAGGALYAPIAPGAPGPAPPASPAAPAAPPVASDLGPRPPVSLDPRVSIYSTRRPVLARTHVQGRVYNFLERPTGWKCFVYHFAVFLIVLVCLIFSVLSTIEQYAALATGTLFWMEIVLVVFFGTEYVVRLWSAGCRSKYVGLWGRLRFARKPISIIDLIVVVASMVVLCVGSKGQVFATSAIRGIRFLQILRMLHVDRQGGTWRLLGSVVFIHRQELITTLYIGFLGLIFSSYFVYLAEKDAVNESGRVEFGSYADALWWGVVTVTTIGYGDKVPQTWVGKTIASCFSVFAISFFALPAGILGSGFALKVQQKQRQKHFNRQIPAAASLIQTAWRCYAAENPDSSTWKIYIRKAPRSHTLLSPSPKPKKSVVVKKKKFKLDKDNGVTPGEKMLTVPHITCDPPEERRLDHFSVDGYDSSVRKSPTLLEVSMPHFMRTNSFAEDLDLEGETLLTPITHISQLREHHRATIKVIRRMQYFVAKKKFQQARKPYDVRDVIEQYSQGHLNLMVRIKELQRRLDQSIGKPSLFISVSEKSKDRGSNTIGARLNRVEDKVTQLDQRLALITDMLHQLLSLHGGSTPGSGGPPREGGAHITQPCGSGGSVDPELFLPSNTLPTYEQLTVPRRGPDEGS
KCNQ2 pot conf: rat KCNQ2 channel potentiators, confirmation, cell-based, CHO, FluxOR thallium flux, duplicate. shares compounds with KCNQ2 pot. CHO-KCNQ2 cells, FluxOR thallium flux fluorescence. potentiation, less the hit threshold, % at 10 µM. 1,200 compounds, 68% hits;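 active = fluorescence ratio rising 3 SD or more over the vehicle control mean in both replicates, plus primary screen hit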;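 note: peak minus minimum thallium fluorescence divided by baseline after K/Tl stimulus; 0% = vehicle mean plus 3 SD and 100% = vehicle minus unstimulated blank difference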
Kir2-1 sel: mouse Kir2.1 channel activation off-target, confirmation, selectivity assay for KCNQ2 potentiator project, cell-based, HEK293, FluxOR thallium flux; shares compounds with KCNQ2 pot; HEK293 Kir2.1, FluxOR thallium flux fluorescence; activity over 3SD threshold, % at 10 µM; 1,200 compounds, 2% hits;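 active = fluorescence ratio rise of at least 3 SD above the vehicle-control mean, seen in both replicates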;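 note: 0% = vehicle mean plus 3 SD and 100% = vehicle minus no-stimulus blank window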
KCNQ2 W236L MoA: potentiators of retigabine-insensitive KCNQ2 W236L, mechanism study for KCNQ2 potentiator project, cell-based, rat KCNQ2 W236L, CHO, automated patch clamp; AID 2558, 2010; automated patch clamp current; 940 compounds, 10% hits; current increase over 3SD of negative controls (%), active compounds read high, % at 25 µM; shares compounds with KCNQ2 pot;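 active = current increase at least 3 SD of the untreated controls above them in both duplicate recordings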
* hit, by the source's call; i = inactive; x = not tested or not shown.

SMILES | KCNQ2 block | KCNQ2 pot | Kir21 conf inh | HEK293 Tl flux | CHO-K1 ctr | KCNQ1 sel pot | KCNQ2 pot conf | Kir2-1 sel | others
CCCCN(CCCNC(=O)CN1C(=O)COc2ccc(S(=O)(=O)N3CCC(C)CC3)cc21)Cc1ccccc1 | i | 0.9 | 66.5%* | i | x | x | x | x
Cn1cccc1P(=O)(c1cccn1C)c1cccn1C | i | 0.13 | x | x | x | x | x | x
CCCc1ccc(C(C)NC(=S)NC2CCCCC2)cc1 (configuration not stated) | i | 22.5* | i | i | -14.6 | 0.9* | 39.2* | -33.2 | KCNQ2 W236L MoA=i
CCOC(=O)Cn1c(=N)n(CCOc2ccc3ccccc3c2)c2ccccc21 | i | x | 27.5%* | i | x | x | x | x
COc1cccc(NC(=O)Nc2ccncc2)c1 | i | 0.23 | x | x | x | x | x | x
Cc1ccc(C)c(-c2cc(C(=O)Nc3cccc(C(=O)O)c3)c3ccccc3n2)c1 | i | x | x | x | x | x | x | x
O=C(CCSCCC(=O)NCc1cccs1)NCc1cccs1 | i | 0.86 | x | x | x | x | x | x
O=C(NC1CCCC1)c1cc(COc2ccc3ncccc3c2)on1 | i | 2.95 | x | x | x | x | x | x
CN(Cc1cccnc1)Cc1c(C(=O)N2CCc3ccccc3C2)nc2ccc(Cl)cn12 | i | x | x | x | x | x | x | x
Cc1cc(C)c(OCCCCN(C)Cc2ccccc2)c(C)c1 | i | x | 21.5%* | i | x | x | x | x
Clc1ccc2c(c1)C(N1CCNCC1)Cc1ccccc1S2 (configuration not stated) | -11.6* | -11.6 | 32.0%* | i | x | x | x | x
Cc1cc2nnc(SCC(=O)Nc3cc(S(=O)(=O)N4CCOCC4)ccc3Cl)n2c2ccccc12 | i | 1.24 | x | x | x | x | x | x
CCOC(=O)C1(CC2CCCCO2)CCN(Cc2cc3ccccc3[nH]2)CC1 (configuration not stated) | i | 8.45* | x | x | -28.8 | -9.8 | -23.9 | -59.6
O=c1c2ccccc2nnn1CSc1nnc(-c2cccc(S(=O)(=O)N3CCCCC3)c2)o1 | i | 0.46 | x | x | x | x | x | x
OCCNc1nc(Nc2ccccc2Cl)nc(N2CCCC2)n1 | i | 0.69 | x | x | x | x | x | x
O=C(CCC1CCCCC1)NCc1cccs1 | i | 7.39* | i | i | 54.1* | -11.7 | 14.8* | -22.0 | KCNQ2 W236L MoA=i
O=C(CNC(=O)c1cccc(Br)c1)N/N=C/c1ccc2c(c1)OCO2 | i | x | x | x | x | x | x | x
COc1ccc(NC(=S)NC(=O)c2csnn2)cc1 | i | 10.7* | i | 242.5%* | 21.2* | -10.5 | 29.9* | -19.2 | KCNQ2 W236L MoA=i
Cc1ccc(S(=O)(=O)NCc2c(-c3ccccc3)noc2C)cc1 | i | x | x | x | x | x | x | x
O=c1c(Cl)c(Cl)cnn1Cc1nnc(-c2ccccc2Br)o1 | i | 5.48* | i | i | 40.8* | -12.4 | 12.5* | -33.5 | KCNQ2 W236L MoA=i
COc1ccc(C2(C)NC(=O)N(CC3CCCCC3)C2=O)cc1 (configuration not stated) | i | x | x | x | x | x | x | x
Cn1c(-c2ccccc2)cc(=O)c2ccccc21 | i | x | x | x | x | x | x | x
O=C(NC(=S)Nc1ccc(N2CCCCC2)cc1)c1cccs1 | i | 5.79* | i | 126.5%* | -8.3 | -10.2 | 3.0* | -38.2 | KCNQ2 W236L MoA=i
COc1ccc2oc(C(=O)N3CCN(c4ncccn4)CC3)c(C)c2c1 | i | 0.12 | x | x | x | x | x | x
O=C(NCc1cccnc1)C1CC(=O)N(c2ccc(F)cc2)C1 (configuration not stated) | i | 1.55 | x | x | x | x | x | x
SMILES | KCNQ2 block | KCNQ2 pot | Kir21 conf inh | HEK293 Tl flux | CHO-K1 ctr | KCNQ1 sel pot | KCNQ2 pot conf | Kir2-1 sel | others
CCCn1cc(NC(=O)c2cc(-c3ccccc3)on2)cn1 | i | 5.73* | i | i | 23.8* | -15.0 | -59.7 | x
CCOC(=O)C1CCN(C(=O)C(=O)c2cn(CC(=O)N3CCCCCC3)c3ccccc23)CC1 | i | 0.02 | x | x | x | x | x | x
Cc1nc(NC(=O)CN2CC(C)OC(C)C2)sc1C(=O)N(C)C (configuration not stated) | i | x | x | x | x | x | x | x
Clc1ccc(/C=C/c2nc3ccccc3[nH]2)cc1 | i | x | x | x | x | x | x | x
Cc1nc(NCCCO)c(C#N)c2c1COC(C)(C)C2 | i | x | x | x | x | x | x | x
Cc1ccc(C2C3=C(CCCC3=O)OC3=C2C(=O)CCC3)cc1 | i | x | x | x | x | x | x | x
O=C(COC(=O)CC(c1ccccc1)c1ccccc1)Nc1cccc(F)c1 | i | x | x | x | x | x | x | x
O=C(NCCCN1CCOCC1)c1ccc(CSc2ccc(Cl)cc2)cc1 | i | 0.59 | 62.0%* | i | x | x | x | x
O=C(NC1CCCC1)C(c1ccncc1)N(Cc1ccco1)C(=O)c1ccc(-c2ccccc2)[nH]1 (configuration not stated) | i | x | x | x | x | x | x | x
OCCCn1c(C2CCCN2c2nc(-c3ccc(F)cc3)cs2)nc2cc(Cl)c(Cl)cc21 (configuration not stated) | i | 0.26 | x | x | x | x | x | x
CCOC(=O)CNC(=O)CSc1nc(N)cc(N)n1 | i | 1.31 | x | x | x | x | x | x
Fc1cccc2sc(Nc3nc4c(F)cccc4s3)nc12 | i | 1.28 | i | i | x | x | x | x
COc1cccc(C(=O)C(C#N)=C(SC)SC)c1 | i | x | x | x | x | x | x | x
CCNC(=S)/N=C(/Nc1ccccc1)Nc1nc(C)cc(C)n1 | i | 0.68 | i | i | x | x | x | x
CC1CCCN(C(=O)c2ccc([N+](=O)[O-])o2)C1 (configuration not stated) | i | x | x | x | x | x | x | x
O=C(Nc1ccccc1)C1=C(c2ccccc2)S(=O)(=O)CCS1(=O)=O | i | 8.09* | i | i | -16.1 | -21.6 | 3.7* | -38.8 | KCNQ2 W236L MoA=3.5%*
Cc1cc(N2CCCC2)ccc1NC(=O)COc1cccc(C(F)(F)F)c1 | i | 6.4* | i | i | -10.8 | -12.4 | 6.0* | -39.9 | KCNQ2 W236L MoA=i
CN(C)c1ccc(NC(=O)CCCc2ccccc2)cc1 | i | 5.46* | i | i | 12.7* | -16.5 | -14.6 | -33.0 | KCNQ2 W236L MoA=i
